# Experimental data: PubChem BioAssay AID2685 (National Center for Advancing Translational Sciences (NCATS), 2010)
# In all, about 320,000 compounds went through this assay and about 2,100 (0.66%) were called active. Roughly 53% stayed inconclusive and do not appear here. This is one part of a sample in which actives are shown more often than they occur. Calls follow the shape of the dose curve; as a rule, active = well fitted inhibition curve with a large enough effect in the signal ratio, with a control signal flat (not every such curve was filed as active); inconclusive = small, poorly fitted or top-dose-only effect, or effect the other way, or a change in a side signal; inactive = flat fitted curve, though single readings scatter; the % refers to the signal ratio.
# Assay: qHTS Assay for Lipid Storage Modulators in Drosophila S3 Cells;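 as to cell number change: cells counted by Cell Tracker Red CMTPX staining in the red channel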; as to lipid storage change, negative = inhibition: % is scaled to controls: 0 for no effect and ±100 for the full control effect
# Conditions: BODIPY lipid droplet fluorescence, 18-24 h, cells fed with added oleic acid; cell number change: measured here: cell count max response; series mostly up to 46.1 µM; lipid storage change, negative = inhibition: at the top concentration
# Outline: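 Laser-scanning cytometry quantifies lipid droplet accumulation (500–530 nm total intensity; droplet/cell object ratio) in oleic acid-fed (400 uM added) Drosophila S3 cells treated with a concentration series. 20 uM Triacsin C defined 100% inhibition.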
# Potency is read from the fitted curve at half-maximal effect.
Compound,Potency,cell number change [%],"lipid storage change, negative = inhibition",outcome
CC(=O)Nc1ccc(S(=O)(=O)Nc2ncccn2)cc1,–,3.3,5.04% (inactive),–
CSc1nsc(SCC(=O)Nc2ccc(OC(C)=O)cc2)n1,–,-8.58,1.8% [at 9.22 µM] (inactive),–
CSc1ccc(-c2nc(CSCC(=O)NCCCN3CCOCC3)c(C)o2)cc1,–,-0.666,–,inactive
CCC(C)COC(c1ccccc1)(c1ccccc1)C(Oc1nc(C)cc(C)n1)C(=O)O (stereo not drawn),–,–,–,inactive
COc1cc(CN2CCC(Cc3ccccc3)CC2)c([N+](=O)[O-])cc1OC,–,21.3,–,inactive
O=C(CNc1cccc2ccccc12)N/N=C/c1ccc([N+](=O)[O-])o1,16.4 µM (active),-25.8,–,–
CCOC(=O)CSc1nc2c(c(=O)n1-c1ccc(OC)cc1)SCC2,–,–,11.4% (inactive),–
COc1cccc(CNC(=O)c2ccc(C(=O)NCc3cccc(OC)c3)cc2)c1,–,–,16.4% (inactive),–
CCOC(=O)c1sc(NC(=O)c2ccccc2C(=O)O)c(C(=O)OCC)c1C,–,-2.04,9% (inactive),–
Cc1ccc(S(=O)(=O)Nc2ccc3nc(C)sc3c2)c(C)c1,10.3 µM (active),24.9,–,–
Cc1ccc(NC(=O)c2ccc(CN3CCc4ccccc4C3)cc2)cc1,–,6,9.69% (inactive),–
CN(CC(=O)OCC(N)=O)S(=O)(=O)c1ccc(Cl)cc1,–,-16.4,11.6% (inactive),–
COc1ccc(C2CC(c3cccs3)=NN2C(=O)CCC(=O)O)cc1 (stereo not drawn),–,-0.88,2.58% (inactive),–
Cc1cccc(OCC(=O)NCc2cc(C)nc3ccccc23)c1,–,-5.05,5.62% (inactive),–
CCC(=O)N1CCN(c2ccc(Cl)cc2NC(=O)c2ccc([N+](=O)[O-])o2)CC1,5.8 µM (active),-10.1,–,–
NC(=O)c1cc(-c2csc(-c3cccnc3)n2)ccc1O,25.9 µM (active),5,–,–
NC(=O)C1CCCN(Cc2ccc3ccccc3c2)C1 (stereo not drawn),–,10.8,–,inactive
Cn1c(=O)c2sccc2n2c(CCCC(=O)N3CCCCC3)nnc12,10.3 µM (active),-19.4,–,–
COc1cccc(-c2noc(CCCC(=O)N3CCOCC3)n2)c1,–,-4.07,-11.5% (inactive),–
CCOC(=O)C(N)CSC1CC(=O)N(c2ccc(C(=O)OC)cc2)C1=O (stereo not drawn),–,8.08,25.9% (inactive),–
Cc1cccc(C(=O)Nc2ccc(C(=O)/C=C/c3ccncc3)cc2)c1,6.51 µM (active),-3.72,–,–
CCC(O)CNc1nc(-n2nc(C)cc2C)nc2sc3c(c12)CCCC3 (stereo not drawn),–,1.08,–,inactive
COc1cccc(-c2nc(CS(=O)(=O)CC(=O)NCc3ccccc3)c(C)o2)c1,–,1.69,–,inactive
C/C(=N\NC(=O)c1ccc(F)cc1)c1cccc(NC(=O)c2cccc(F)c2)c1,–,11.9,-24.1% (inactive),–

Compound,Potency,cell number change [%],"lipid storage change, negative = inhibition",outcome
CN1C/C(=C/c2cccnc2)C(=O)/C(=C/c2cccnc2)C1,1.84 µM (active),-16.3,–,–
O=C(COC(=O)COc1ccccc1)NC1CCCC1,–,-5.97,10.1% (inactive),–
COc1ccc(C(C)=O)cc1COC(=O)c1cccnc1Cl,–,20.9,-19.8% (inactive),–
O=C(NCCC1CCCCN1S(=O)(=O)c1ccc(F)cc1)C(=O)NC1CC1 (stereo not drawn),–,–,–,inactive
Cc1ccc(N2CCN(/N=C/c3ccccc3)CC2)cc1,–,-1.14,-18.6% (inactive),–
CCN(CC)C(=O)c1cccc(NC(=O)CC23CC4CC(CC(C4)C2)C3)c1,0.231 µM (active),17.9,–,–
Cc1ccc(NC(=O)COC(=O)C2CCC(=O)N2)c(S(=O)(=O)N2CCOCC2)c1 (stereo not drawn),3.66 µM (active),2.3,–,–
CCN(C(=O)COC(=O)CCCOc1ccccc1)c1c(N)n(Cc2ccccc2)c(=O)[nH]c1=O,–,-12.5,-0.952% (inactive),–
COc1ccc(CN(CC(=O)NCc2ccccc2)C(=O)c2csnn2)cc1,–,1.68,12.1% (inactive),–
CC(=O)Nc1ccc(S(=O)(=O)N(C#N)c2nc(N(C)C)nc(N(C)C)n2)cc1,–,-23,0.237% (inactive),–
COc1ccc(NC(=O)C2CCN(S(=O)(=O)c3c(C)noc3C)CC2)cc1OC,–,0.165,-10.7% (inactive),–
COc1ccc(C)cc1NC(=O)C1CCC(CNc2c(N3CCOCC3)c(=O)c2=O)CC1 (stereo not drawn),–,18.9,9.49% (inactive),–
CC1(C)N=C(N)N=C(N)N1c1cccc(C(=O)O)c1,29.1 µM (active),9.53,–,–
CC1=C(C(=O)OCC2CCCO2)C(c2cccc(O)c2)NC(=O)N1 (stereo not drawn),–,-24.8,7.62% (inactive),–
CC(=O)c1c(C)n(CC(=O)NCc2ccc3c(c2)OCO3)c2ccccc12,–,–,–,inactive
COc1cc(S(=O)(=O)NCc2ccccn2)c(OC)cc1Cl,–,4.19,1.56% (inactive),–
COc1ccccc1CNC(=O)c1oc2ccc(S(=O)(=O)N3CCCC3)cc2c1C,–,–,-29.2% (inactive),–
CCOCCOc1cccc(C(=O)NC(c2ccccc2)C(C)C)c1 (stereo not drawn),–,13.4,-3.66% (inactive),–
CC(C)CNC(=O)CN1C(=O)NC2(CCCc3ccccc32)C1=O (stereo not drawn),–,7.92,-4.01% (inactive),–
COc1ccc(-n2c(C)cc(/C=C3\SC(=S)N(Cc4ccco4)C3=O)c2C)cc1,–,-10.6,-4.8% (inactive),–
COc1ccc(OC)c(CNc2ncc(-c3ccc(F)cc3)n2C)c1,32.6 µM (active),-16.1,–,–
Cc1cccc(OCc2cc(-c3ccccc3)no2)c1C,–,19.4,–,inactive
CCOC(=O)Cc1csc(SCC(=O)Nc2ccc(C)cc2F)n1,–,-11,31.2% (inactive),–
